# From PubChem BioAssay AID623996 (NMMLSC, 2012)
# Measured potencies and affinities stand elsewhere. The source made the active and inactive calls.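 The calls were made as follows: active = fitted concentration giving half the maximal Nile Red retention below 100 µM; inactive = the rest.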
# Target: Multidrug resistance protein CDR1 (Candida albicans) (UniProt P43071)
# Test: CaCdr1 efflux pump inhibitor potency, dose response, singleplex, Cherry Pick2 set (AID 623996)
# Conditions: S. cerevisiae AD/CaCDR1, Nile Red efflux inhibition, flow cytometry; series mostly up to 100 µM
# Sequence of Multidrug resistance protein CDR1 (Candida albicans) (P43071 whole entry, looked up): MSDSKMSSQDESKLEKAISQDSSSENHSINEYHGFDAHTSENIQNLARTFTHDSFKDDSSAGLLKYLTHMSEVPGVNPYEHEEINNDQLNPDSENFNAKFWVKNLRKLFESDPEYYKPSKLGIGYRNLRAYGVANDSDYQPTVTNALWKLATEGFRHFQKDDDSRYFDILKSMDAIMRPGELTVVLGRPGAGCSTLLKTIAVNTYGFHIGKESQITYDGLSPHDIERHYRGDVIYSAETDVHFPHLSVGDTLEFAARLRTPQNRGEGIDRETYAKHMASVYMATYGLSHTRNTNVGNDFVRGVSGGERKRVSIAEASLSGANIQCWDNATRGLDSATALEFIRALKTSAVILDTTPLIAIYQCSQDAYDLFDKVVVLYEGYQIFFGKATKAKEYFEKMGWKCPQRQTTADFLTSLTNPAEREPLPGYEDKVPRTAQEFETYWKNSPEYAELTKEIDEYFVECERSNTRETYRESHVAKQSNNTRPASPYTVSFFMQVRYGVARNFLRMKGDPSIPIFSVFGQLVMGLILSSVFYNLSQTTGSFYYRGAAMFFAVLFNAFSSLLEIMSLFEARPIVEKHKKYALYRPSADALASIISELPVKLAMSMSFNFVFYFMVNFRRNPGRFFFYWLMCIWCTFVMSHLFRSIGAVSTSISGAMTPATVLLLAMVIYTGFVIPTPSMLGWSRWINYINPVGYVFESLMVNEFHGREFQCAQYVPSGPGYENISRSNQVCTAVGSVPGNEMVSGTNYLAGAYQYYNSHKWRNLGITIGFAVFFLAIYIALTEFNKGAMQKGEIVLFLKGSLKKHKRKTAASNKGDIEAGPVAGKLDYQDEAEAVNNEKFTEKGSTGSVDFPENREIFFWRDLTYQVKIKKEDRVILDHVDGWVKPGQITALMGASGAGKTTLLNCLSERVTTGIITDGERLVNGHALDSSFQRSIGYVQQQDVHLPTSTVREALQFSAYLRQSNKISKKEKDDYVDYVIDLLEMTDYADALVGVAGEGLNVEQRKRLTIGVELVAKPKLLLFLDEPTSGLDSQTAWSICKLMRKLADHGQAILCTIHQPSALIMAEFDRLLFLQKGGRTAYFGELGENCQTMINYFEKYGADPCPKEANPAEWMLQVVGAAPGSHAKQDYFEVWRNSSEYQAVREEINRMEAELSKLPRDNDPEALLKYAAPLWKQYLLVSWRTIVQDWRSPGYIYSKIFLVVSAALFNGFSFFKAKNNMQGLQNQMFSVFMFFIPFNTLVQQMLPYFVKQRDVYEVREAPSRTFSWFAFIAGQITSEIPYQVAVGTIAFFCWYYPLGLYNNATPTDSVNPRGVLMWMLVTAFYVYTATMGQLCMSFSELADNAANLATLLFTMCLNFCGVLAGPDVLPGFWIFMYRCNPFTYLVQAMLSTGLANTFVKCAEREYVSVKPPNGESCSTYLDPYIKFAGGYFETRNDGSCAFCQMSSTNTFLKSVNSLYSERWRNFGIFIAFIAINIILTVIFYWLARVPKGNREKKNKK
row,Compound,outcome
1,COc1ccccc1C(=O)OCCc1ccccc1,inactive
2,NS(=O)(=O)c1ccc(N2N=C(c3ccc(Br)cc3)CC2c2ccc(F)cc2)cc1 (stereo unspecified),inactive
3,COc1cc(OC)c2ccc(=O)oc2c1C(CCN1CCCCC1)c1ccc(N(C)C)cc1 (stereo unspecified),inactive
4,O=C(c1ccoc1)N1CCC2(CC1)Oc1ccc(F)cc1C(=O)C21CC(c2ccccc2)=NO1 (stereo unspecified),inactive
5,Cc1cc(C)c2sc(N(CCCN(C)C)C(=O)c3ccc(Br)s3)nc2c1,inactive
6,COc1cc(OC)c2ccc(=O)oc2c1C(CCN1CCCC(C)C1)c1ccc(N(C)C)cc1 (stereo unspecified),inactive
7,NC1=NC[C@H](Cc2ccc(O)cc2)N1CCc1cc(C(F)(F)F)cc(C(F)(F)F)c1,inactive
8,O=C(NCCC1=CCCCC1)C1CCC(CNc2nc(=S)[nH]c3ccccc23)CC1 (stereo unspecified),inactive
9,COc1ccc(C2CC(c3ccccc3)=NN2c2ccc(S(N)(=O)=O)cc2)cc1 (stereo unspecified),inactive
10,O=C(c1ccoc1)N1CCC2(CC1)Oc1ccc(F)cc1C(=O)C21CC(c2ccc(Cl)cc2)=NO1 (stereo unspecified),inactive
11,CCCCNC(=O)C1CCC(CNc2nc(=S)[nH]c3ccccc23)CC1 (stereo unspecified),inactive
12,O=C(C1CCCN(c2ncnc3c2nc2n3CCCCC2)C1)N1CCN(c2ccccc2F)CC1 (stereo unspecified),inactive
13,C[C@H](CO)N1C[C@H](C)[C@@H](CN(C)S(=O)(=O)c2ccccc2)Oc2c(NC(=O)Nc3ccccc3)cccc2C1=O,inactive
14,COc1ccc(CNC(=O)C(C#N)c2nc3ccccc3nc2N2CCCC2)cc1 (stereo unspecified),inactive
15,CC1CN(c2nc3ccccc3nc2C(C#N)C(=O)NCc2ccc3c(c2)OCO3)CC(C)O1 (stereo unspecified),inactive
16,NC1=NC[C@H](Cc2ccc(O)cc2)N1CCCCC1CCCCC1,inactive

row,Compound,outcome
1,COc1cccc(-c2sc3ccc(OC)cc3c2-c2ccc(OCCN3CCOCC3)cc2)c1,inactive
2,COc1ccc(C2CC(c3cccc(OC)c3)=NN2c2ccc(S(N)(=O)=O)cc2)cc1 (stereo unspecified),inactive
3,O=C(CSc1nnc(Cc2cccs2)n1Cc1ccco1)Nc1ccc(Br)cc1,inactive
4,CCC(=O)N1CCN(c2ccc(Cl)cc2NC(=O)c2ccc3c(c2)OCCO3)CC1,inactive
5,O=C(c1ccc2c(c1)OCO2)N1CCC2(CC1)Oc1ccc(F)cc1C(=O)C21CC(c2ccccc2)=NO1 (stereo unspecified),inactive
6,O=C(Nc1ccccc1)C1=C[C@H](c2ccccc2)C[C@H](OCCCCO)O1,inactive
7,COc1cccc(N2CCN(C(=O)C3CCCN(c4ncnc5c4nc4n5CCCCC4)C3)CC2)c1 (stereo unspecified),inactive
8,Cc1cc(C(=O)NC2CC(C)(C)Cc3c2cnn3-c2ccc(F)cc2)no1 (stereo unspecified),inactive
9,C[C@@]12C(=O)Nc3ccc(Cl)cc3C(=O)N1[C@H]1c3cc(Cl)ccc3OC[C@@H]1[C@@H]2c1ccccc1,inactive
10,NS(=O)(=O)c1ccc(N2N=C(c3ccccc3)CC2c2ccc(Br)cc2)cc1 (stereo unspecified),inactive
11,Cc1ccc2sc(N(CCCN(C)C)C(=O)c3ccc(Br)s3)nc2c1C,inactive
12,Cc1ccc(C)c(N2CCN(C(=O)C3CCCN(c4ncnc5c4nc4n5CCCCC4)C3)CC2)c1 (stereo unspecified),inactive
13,O=C(C[n+]1cc(-c2ccc(Cl)cc2)n2c1CCC2)N1c2ccccc2Sc2ccccc21,inactive
14,COc1ccc(C(=O)NC2CC(C)(C)Cc3c2cnn3-c2ccccc2)c(OC)c1 (stereo unspecified),inactive
15,O=C(NCCc1ccc(Cl)cc1)C1CCC(CNc2nc(=S)[nH]c3ccccc23)CC1 (stereo unspecified),inactive
